High-throughput results: PubChem BioAssay, several laboratories
MEX-5 binding = MEX-5 zinc finger RNA-binding disruptors – biochemical, C. elegans, fluorescence polarization, MLPCN library, primary screen; MEX-5/FITC-TCR2 RNA binding; stronger effect = lower value; activity score (negative = inhibition of binding), % at 10 µM; Zinc finger protein mex-5 (Caenorhabditis elegans), Q9XUB2; actives 0.38% (n = 300,000);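 active = inhibition past about -25% in most replicates, and total fluorescence under double the plate's negative control median, limit read from the data; inconclusive = replicates evenly split on the limit, or fluorescence at least double controls; inactive = too little inhibition in most replicates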;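 also: 0% = DMSO and -100% = 5 µM competing unlabeled TCR2 RNA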
GLD-1 TGE inh = GLD-1/TGE RNA complex disruptors, primary screen, biochemical, fluorescence polarization; purified GLD-1 + fluorescein TGE RNA; inhibition, % at 5.96 µM; actives 0.44% (n = 320,000); AID 2280, 2010;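 active = percent inhibition above a per-plate cutoff, the plate mean of test compounds plus 3 SD, cut at about 30% in these data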;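 also: 0% = DMSO wells with GLD-1 and probe and 100% = wells lacking GLD-1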
BCLXL inh = inhibitors of human Bcl-xL, primary screen, biochemical, fluorescence polarization, HTS; AID 2129, 2009; Bcl-2-like protein 1 (Homo sapiens), Q07817; actives 0.7% (n = 320,000); inhibition, % at 10.9 µM; GST-Bcl-xL / FITC-Bim BH3 peptide fluorescence polarization;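 active = inhibition above the mean of all tested compounds plus 3 SD, cutoff set per campaign, cut at about 30% in these data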;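 also: 0% = DMSO wells and 100% = unlabeled Bim-BH3 peptide competitor; inhibitors lower millipolarization by displacing the labeled peptide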
eLon inh = inhibitors of E. coli Lon protease, primary screen, biochemical, fluorescence polarization | P0A9M0 | purified E. coli Lon protease | inhibition, % at 7.94 µM | actives 0.42% (n = 360,000) | AID 602123, 2011; in the data active = inhibition above about 13%, passing the limit was not always enough;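 also: 0% = enzyme with probe and DMSO and 100% = no enzyme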
Target sequence (P0A9M0 whole entry, looked up): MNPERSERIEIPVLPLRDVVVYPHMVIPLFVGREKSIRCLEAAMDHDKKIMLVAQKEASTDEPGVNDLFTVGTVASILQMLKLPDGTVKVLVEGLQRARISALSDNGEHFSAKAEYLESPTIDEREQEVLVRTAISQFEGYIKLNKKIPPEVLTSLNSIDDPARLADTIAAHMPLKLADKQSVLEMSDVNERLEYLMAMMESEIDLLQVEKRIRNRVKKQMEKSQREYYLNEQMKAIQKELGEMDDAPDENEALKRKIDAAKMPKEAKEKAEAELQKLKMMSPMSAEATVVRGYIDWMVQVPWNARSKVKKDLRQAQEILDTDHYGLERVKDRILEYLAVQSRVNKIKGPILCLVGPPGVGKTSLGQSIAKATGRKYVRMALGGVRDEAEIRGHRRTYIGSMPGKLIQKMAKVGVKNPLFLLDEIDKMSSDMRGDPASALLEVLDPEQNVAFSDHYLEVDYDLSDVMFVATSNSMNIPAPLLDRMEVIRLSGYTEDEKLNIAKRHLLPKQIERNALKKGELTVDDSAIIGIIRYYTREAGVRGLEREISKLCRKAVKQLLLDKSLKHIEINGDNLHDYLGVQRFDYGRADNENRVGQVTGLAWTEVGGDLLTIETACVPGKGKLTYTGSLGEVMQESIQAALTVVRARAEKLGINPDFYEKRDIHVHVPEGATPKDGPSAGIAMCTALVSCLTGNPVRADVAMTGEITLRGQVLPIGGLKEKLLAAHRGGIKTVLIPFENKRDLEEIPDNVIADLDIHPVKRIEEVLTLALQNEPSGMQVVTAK
MCL1-BIM inh = inhibitors of MCL1 binding to BIM-BH3, primary screen, biochemical, fluorescence polarization | inhibition, % at 10.9 µM | actives 0.68% (n = 320,000) | Induced myeloid leukemia cell differentiation protein Mcl-1 (Homo sapiens), Q07820 | GST-MCL1 / FITC-Bim-BH3 fluorescence polarization;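 active = inhibition above the mean inhibition of all tested compounds plus 3 SD, set per campaign, cut at about 40% in these data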;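 also: 0% = DMSO wells and 100% = unlabeled Bim-BH3 peptide control; higher means more loss of mP so more displacement of Bim peptide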
EBV gp42 block = Epstein-Barr virus gp42 inhibitors, primary screen, biochemical, uHTS, fluorescence polarization; Fluorescence polarization binding assay, mP read-out; actives 0.42% (n = 220,000); Glycoprotein 42 (Epstein-Barr virus (strain AG876)), Q1HVG2; inhibition, % (tested at 21.74 µM); AID 1085, 2008; in the data active = inhibition above about 50%
* = called active by the depositor; ? = inconclusive; . = no result shown. In the library only some 1.4% were active in any assay of this set; here they are far more common.

SMILES | MEX-5 binding | GLD-1 TGE inh | BCLXL inh | eLon inh | MCL1-BIM inh | EBV gp42 block
NC(=O)c1cc2cc(Cc3ccccc3Cl)ccc2oc1=O | 2 | 1 | 1 | -11 | -2 | -12
Nc1cc2nsnc2cc1Br | -2 | 11 | 42* | 5 | 41* | 50
COC1CCN(C(=O)CC2C(=O)NCCN2CC2CCCCC2)CC1 (stereo not given) | -1 | 12 | 19 | 6 | 12 | -3
COc1ccc(NC(=O)Cc2ccsc2)cc1S(=O)(=O)N1CCOCC1 | . | 6 | 4 | 1 | 7 | .
COC(=O)/C=C1\C(=O)N(c2nc3ccccc3s2)C(=S)N1c1ccc(F)cc1 | -30* | 2 | -4 | -2 | -1 | -25
O=C1c2ccccc2S(=O)(=O)c2cc(N3CCc4ccccc4C3)ccc21 | -18 | 20 | 39* | . | 27 | .
CC(C)c1ccc(Nc2c([N+](=O)[O-])c(=O)n(C)c3ccccc23)cc1 | 2 | 4 | 7 | -5 | 3 | 4
N#C/C(=C\c1ccccc1[N+](=O)[O-])C(=O)NC1CCCCC1 | 0 | 26 | 31* | 15 | 31 | -14
Cc1ccc(-n2c(N)c(C(=O)Nc3c(C)n(C)n(-c4ccccc4)c3=O)c3nc4ccccc4nc32)cc1C | 0 | 20 | 57* | . | 61* | 33
COc1cc(NCCCCC(C)N)c2nccc(C)c2c1 (stereo not given) | . | . | . | 3 | . | .
CCCCN(C(=O)C1=COCCO1)c1c(N)n(CCC)c(=O)[nH]c1=O | -2 | 10 | 12 | -1 | 11 | .
CN(CCO)c1nc(N)c(C#N)c(CC#N)c1C#N | -9 | 3 | 10 | 0 | 3 | -6
COc1cc([N+](=O)[O-])ccc1NC(=S)Nn1cnnc1 | -2 | 1 | 36* | -7 | 4 | .
CSc1nc(O)c(C(c2ccc(OC(C)C)cc2)c2c(O)nc(SC)[nH]c2=O)c(=O)[nH]1 | 0 | -2 | 7 | 12 | 13 | .
Cc1cc2c(n1-c1ccc(C(=O)O)cc1)CCCCC2 | -62* | . | . | . | . | .
NS(=O)(=O)c1c(Sc2ccccc2C(=O)O)ccc2ccccc12 | -2 | 12 | 35* | -2 | 46* | .
Oc1c(Cl)cc(Cl)cc1Sc1cc(Cl)cc(Cl)c1O | -4 | -2 | 20 | . | 53* | 46
O=C1C(Cl)=C(Nc2ccc3cn[nH]c3c2)C(=O)c2ccccc21 | -5 | 1 | 33* | 11 | 33 | -22
Cc1ccc2nc(NC(=O)CN3C(=O)NC4(CCCCC4)C3=O)sc2c1 | -4 | 10 | 5 | -13 | 0 | .
O=C(N/N=C/c1ccc(-c2cccc([N+](=O)[O-])c2)o1)c1ccc([N+](=O)[O-])cc1 | -35* | -2 | 5 | -5 | 8 | -8
COc1ccc2nc3ccccc3nc2c1NC(=O)c1ccc(Cl)cc1Cl | -53* | 13 | 4 | -7 | -9 | 25
COc1ccc2nc(C)cc(N3CCN(c4ccccc4)CC3)c2c1 | 2 | 4 | 3 | -2 | 8 | .
O=C(c1ccco1)[C@@H]1[C@@H]2C(=O)N(c3ccc(F)cc3)C(=O)[C@@H]2[C@H]2C=Cc3ccccc3N21 | . | 20 | 33* | -28 | 9 | 23
CC1(C(=O)OCC(=O)Nc2ccc3ccccc3c2)CC1(Cl)Cl (stereo not given) | 1 | 5 | 1 | 5 | -3 | 9
CN1/C(=C/C=C(C#N)C#N)C(C)(C)c2ccccc21 | -87* | -114 | 47* | -1 | 13 | 54*
COc1ccc(/C=C2\C(=O)NC(=S)N2C(=O)c2ccc(C)cc2)cc1 | -26* | -24 | -29 | -71 | -53 | -25
CCc1nc2ccc(C(=O)Nc3ccc(OC)c(OC)c3)cn2c1N(C)Cc1nccs1 | . | . | . | -1 | . | .
CSCCC(C(=O)Nc1c(C)cccc1C)N1CCN(c2ccc(F)cc2)CC1 (stereo not given) | . | . | . | -2 | . | .
